Test results reported in PubChem BioAssay AID485364 (National Center for Advancing Translational Sciences (NCATS), 2010).
Hit rate of the full screen: of about 360,000 compounds, about 11,000 (3.1%) were called active. Entries that show only a call come without a potency. Not shown: some 4% with an inconclusive outcome. The call rests on the fitted dose curve; in most records, active means well fitted inhibition curve with a large enough effect; inconclusive means small, poorly fitted or top-dose-only effect; inactive means no such curve, though single readings can be large or run the other way. Only a selection was taken, and actives are over-represented in it overall.

Target: Schistosoma mansoni thioredoxin glutathione reductase (TGR) (UniProt Q962Y6)
Assay: qHTS Assay for the Inhibitors of Schistosoma Mansoni Peroxiredoxins; further: nearly all actives have a fitted effect of over 60% in size
Conditions: purified TGR, DTNB reduction, TNB absorbance 405 nm; series mostly up to 114 µM
Outline: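 First, TGR (20 nM dispensed) and NADPH were mixed with compound. Second, a 15 min room-temperature incubation followed. Third, further NADPH and then DTNB were added to start the reaction. Finally, TNB absorbance was monitored kinetically.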
Potency means the concentration at half of the fitted maximal effect.

Structure (SMILES)	Potency
Cc1ccc(CC2CC(=O)N(c3cc(C)ccc3C)C2=O)cc1 (stereo unspecified)	inactive
CSc1sc(C(=O)NC(=O)NCc2cccnc2)c(C)c1-c1ccon1	inactive
COC(=O)N(NC(=O)C(O)(C(C)C)C(C)C)c1ccccc1	inactive
CCOc1cc(C2C(C(=O)OC)=C(C)NC3=C2C(=O)c2ccccc23)ccc1O (stereo unspecified)	inactive
CCCc1cc(=O)n2[nH]c(NCc3ccc(CC)cc3)nc2n1	inactive
Cc1ccc(NS(=O)(=O)c2ccc(-c3ccc(=O)[nH]n3)o2)c(C)c1	inactive
CC(C)(O)C(=O)NN(C(=O)c1ccccc1)c1cccc(Br)c1	inactive
COc1ccc(CN2C(=O)C(C)S/C2=N/N=C/c2ccco2)cc1 (stereo unspecified)	inactive
COc1cc(C2CC(=O)N3CN(Cc4ccccc4)CSC3=C2C#N)ccc1OCc1ccccc1 (stereo unspecified)	8.91 µM (active)
Cc1ccc(NC(=O)CCC(=O)c2ccc(Br)cc2)cc1	inactive
Cc1cccc(N(C)C(=O)CS(=O)(=O)c2cccc3nsnc23)c1	inactive
CCCN(CCC)C(=O)Cn1c(=O)n(-c2ccc(Cl)cc2)c(=O)c2c3c(sc21)CCCCC3	inactive
O=C(CSc1nccn1-c1ccc(F)cc1)Nc1cccc2ccccc12	inactive
CCc1ccc(NC(=O)c2cc(S(=O)(=O)N3CCCC(C)C3)cn2C)cc1 (stereo unspecified)	inactive
CCOC(=O)C(C(=O)OCC)C(C#N)c1ccccc1 (stereo unspecified)	inactive
Cc1ccc(-c2cc(C(F)(F)F)c(C#N)c(SCC(=O)Nc3ccccc3)n2)cc1	inactive
C[C@@]12C(=O)N(c3cccc(Br)c3)C(=O)N1[C@H](c1ccc(Cl)cc1)[C@@H]1C(=O)N(C3CCCCC3)C(=O)[C@@H]12	inactive
Cc1ccc(Cl)cc1NC(=O)CCS(=O)(=O)c1ccc(Br)s1	inactive
Cc1ccc(-c2csc(-c3c[nH]c4ccccc34)n2)cc1	inactive
Cc1cccc(-n2ccnc2SCC(=O)Nc2cccc3ccccc23)c1C	inactive
Cc1ccc(CNC(=O)C2(C(F)(F)F)C/C(=C\Cc3ccccc3)CCCO2)o1 (stereo unspecified)	20 µM (active)

Structure (SMILES)	Potency
COC(=O)CNC(c1ccccc1Cl)c1cc(Br)ccc1NC(=O)CCN1CCOCC1 (stereo unspecified)	25.1 µM (active)
COc1cc(CNCCSc2nnnn2C)ccc1OCc1ccc(Cl)cc1Cl	inactive
CC(C)(C)OC(=O)N1CCC(c2c(C(=O)NCc3ccccn3)cnn2-c2ccc(F)cc2)CC1	inactive
COc1ccc(/C=C(\C#N)c2c[nH]c3ccccc23)cc1	14.1 µM (active)
COc1ccc(CN2CCC(n3nccc3NC(=O)CCCc3ccccc3)CC2)cc1C	inactive
O=C(Nc1ccccc1Cl)N1CCC(CN2CCCC2)CC1	inactive
O=C(Nc1ccc(N2CCCC2=O)cc1)c1cncc(Br)c1	inactive
CCC1=C/C(=C\c2ccc3c(c2)OCO3)C(=O)S1	28.2 µM (active)
O=C(CNC(=O)c1ccccc1)NCC(=O)OCC(=O)c1ccccc1	inactive
CCOCCCNC(=O)c1c(NC(=O)Cc2coc3ccc(C)cc23)sc2c1CCC2	inactive
CSc1ccc(CCNC(=O)c2ccc3c(c2)nc2n3CCOC2)cc1	inactive
O=C1CSC(=S)N1c1ccc(O)cc1	inactive
COc1ccc(Cn2c(C(=O)O)c(CNCc3cccc(OC)c3)c3ccc(C)cc32)cc1	inactive
Cc1ccc(-c2cc(C(=O)N/N=C/C=C/c3ccco3)c3ccccc3n2)cc1C	39.8 µM (active)
COc1ccccc1CNC(=O)Cn1nc(C)c2nn(-c3ccc(Cl)cc3)c(C)c2c1=O	inactive
CCCC12CN3CC(CCC)(CN(C1)C3c1c[nH]c3ccc(OC)cc13)C2=O (stereo unspecified)	inactive
COc1ccc(-c2cc(NCc3ccc(F)cc3)n3cnnc3n2)cc1	inactive
CCOc1cc(/C=C(\C#N)C(=O)Nc2ccccc2C)ccc1OCc1cc(=O)n2nc(CC)sc2n1	inactive
Cc1ccc(C)c(N2CCN(C(c3ccccc3)c3nnc(-c4ccccc4)o3)CC2)c1 (stereo unspecified)	inactive
Cc1cc(NC(=O)CCS(=O)(=O)c2ccc(F)cc2)no1	17.8 µM (active)
CCc1ccc(NC(=O)CN2CCSc3ccc(S(=O)(=O)N4CCCC4)cc32)cc1	inactive

Structure (SMILES)	Potency
CCCC(=O)Nc1ccc(NC(=O)c2sc3ccccc3c2Cl)cc1	inactive
O=C(NCc1ccco1)c1ccc(Cn2c(=O)c3sccc3n(Cc3ccc(F)cc3)c2=O)cc1	inactive
Cc1cccc(C(=O)Nc2ccc(C(=O)N/N=C/c3cccc(C)n3)cc2)c1	inactive
COC(=O)CN1C(=S)N(c2ccccc2)C(=O)C1CC(=O)Nc1ccc(Cl)cc1 (stereo unspecified)	inactive
O=C(CSCc1cccs1)N1CCCC1	inactive
COc1ccc(-c2cc(C(=O)Nc3sc4c(c3C(N)=O)CCCC4)no2)cc1	inactive
COc1ccc(/C=C/C(=O)OCC(=O)Nc2cccc(Oc3ccccc3)c2)c(OC)c1	inactive
CCN(CC(=O)Nc1ccc(Cl)c(S(=O)(=O)N(C)C)c1)Cc1nc2ccccc2c(=O)[nH]1	39.8 µM (active)
O=S(=O)(c1ccc(Br)cc1)c1nnn2c1nc(N1CCOCC1)c1sccc12	inactive
O=C(Nc1cccc2cccnc12)c1cccc2c(Br)cccc12	inactive
COc1ccc(CNC(=O)C2=Cc3cccc(OC)c3OC2)cc1OC	inactive
CCOc1ccc(N(C)S(=O)(=O)c2cc(-c3cnc(C)o3)ccc2OC)cc1	inactive
CCC(c1nnnn1C1CCCC1)N(Cc1cccs1)Cc1cc2cccc(C)c2[nH]c1=O (stereo unspecified)	inactive
CCCCC(CC)CNC(=O)C1CCN(S(=O)(=O)c2cccc3nsnc23)CC1 (stereo unspecified)	inactive
Cc1cccn2c(=O)c3cc(C#N)c(=O)n(CCCN4CCOCC4)c3nc12	25.1 µM (active)
COc1ccc(N2CCN(C(=O)CSCc3nc(-c4ccccc4Cl)oc3C)CC2)cc1	inactive
CCC(=O)Nc1ccccc1-c1nc2ccccc2n(CC(=O)Nc2ccc(C)c(C)c2)c1=O	inactive
C/C(CC1CC(C)(C)OC1=O)=N/Nc1nc(-c2ccccc2)cs1 (stereo unspecified)	inactive
COC(=O)C1=C(C)NC2=C(C(=O)c3ccccc32)C1c1ccc(-c2ccc(C(=O)O)cc2)o1 (stereo unspecified)	20 µM (active)
